Source: the supplement of paper PMC10849652
Of roughly 7,900 targets only a part is listed; those with a hit were picked by preference. About 0.6% of all pairs of compound and target were hits. A number with no mark means an inactive call.

How the values were obtained:
Assay in all cases: log2 fold change, soluble protein after heating vs DMSO (PISA); higher = thermal stabilisation; K562 cells, 10 uM, 30 min; active = over 0.2 and 3.5 SD of the protein, either way, in both replicates (recomputed)
[1] = compound: NC(=O)Nc1cc(-c2cccc(F)c2)sc1C(=O)N[C@H]1CCCNC1
Method in brief: (§1)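 K562 cells at 2×10^6 cells/mL were treated with 10 μM compound for 30 min. Aliquots were heated for 3 min across 48°C-58°C, pooled, and extracted in PBS with 0.5% NP-40 at 4°C; soluble protein was the supernatant after 21,000xg for 90 min. Soluble protein was quantified by TMTpro 16plex LC-MS/MS with channel sums equalised, and reported as log2 fold change in thermal stability against DMSO controls, with values from duplicates.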

[2] = compound: NC(=O)c1cnc(N[C@@H]2CCCC[C@@H]2N)nc1Nc1cccc(-n2nccn2)c1
Method in brief: as §1

[3] = compound: NC1(c2ccc(-c3nc4ccn5c(=O)[nH]nc5c4cc3-c3ccccc3)cc2)CCC1
Method in brief: as §1

[4] = compound: NCC(=O)Nc1ccc(-n2nc(C(F)(F)F)cc2-c2ccc3c(ccc4ccccc43)c2)cc1
Method in brief: as §1

entinostat = compound: Nc1ccccc1NC(=O)c1ccc(CNC(=O)OCc2cccnc2)cc1 [entinostat]
Method in brief: as §1

vorinostat = compound: O=C(CCCCCCC(=O)Nc1ccccc1)NO [vorinostat]
Method in brief: as §1

citarinostat = compound: O=C(CCCCCCNC(=O)c1cnc(N(c2ccccc2)c2ccccc2Cl)nc1)NO [citarinostat]
Method in brief: as §1

silmitasertib = compound: O=C(O)c1ccc2c(c1)nc(Nc1cccc(Cl)c1)c1ccncc12 [silmitasertib]
Method in brief: as §1

[5] = compound: O=C1NC(=O)C(c2cnc3ccccn23)=C1c1cn2c3c(cc(F)cc13)CN(C(=O)N1CCCCC1)CC2
Method in brief: as §1

[6] = compound: c1cc(OCCN2CCCCC2)cc(-c2n[nH]c3ccc(-c4nnc[nH]4)cc23)c1
Method in brief: as §1

entospletinib = compound: c1cn2cc(-c3ccc4cn[nH]c4c3)nc(Nc3ccc(N4CCOCC4)cc3)c2n1 [entospletinib]
Method in brief: as §1

Sequence of UniProt Q13895 (Q13895 whole entry, looked up): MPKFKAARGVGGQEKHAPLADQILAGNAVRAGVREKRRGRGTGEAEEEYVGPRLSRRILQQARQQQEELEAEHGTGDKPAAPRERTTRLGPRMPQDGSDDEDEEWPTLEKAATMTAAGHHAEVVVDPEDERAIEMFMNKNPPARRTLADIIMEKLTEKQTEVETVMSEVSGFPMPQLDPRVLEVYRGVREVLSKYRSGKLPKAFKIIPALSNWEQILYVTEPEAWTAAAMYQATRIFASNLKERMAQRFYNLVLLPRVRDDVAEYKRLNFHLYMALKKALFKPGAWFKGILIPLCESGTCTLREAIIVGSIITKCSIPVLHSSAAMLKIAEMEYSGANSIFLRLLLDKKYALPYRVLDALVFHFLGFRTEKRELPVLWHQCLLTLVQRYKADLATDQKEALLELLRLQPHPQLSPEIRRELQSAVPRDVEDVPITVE
Sequence of UniProt O00116 (O00116 whole entry, looked up): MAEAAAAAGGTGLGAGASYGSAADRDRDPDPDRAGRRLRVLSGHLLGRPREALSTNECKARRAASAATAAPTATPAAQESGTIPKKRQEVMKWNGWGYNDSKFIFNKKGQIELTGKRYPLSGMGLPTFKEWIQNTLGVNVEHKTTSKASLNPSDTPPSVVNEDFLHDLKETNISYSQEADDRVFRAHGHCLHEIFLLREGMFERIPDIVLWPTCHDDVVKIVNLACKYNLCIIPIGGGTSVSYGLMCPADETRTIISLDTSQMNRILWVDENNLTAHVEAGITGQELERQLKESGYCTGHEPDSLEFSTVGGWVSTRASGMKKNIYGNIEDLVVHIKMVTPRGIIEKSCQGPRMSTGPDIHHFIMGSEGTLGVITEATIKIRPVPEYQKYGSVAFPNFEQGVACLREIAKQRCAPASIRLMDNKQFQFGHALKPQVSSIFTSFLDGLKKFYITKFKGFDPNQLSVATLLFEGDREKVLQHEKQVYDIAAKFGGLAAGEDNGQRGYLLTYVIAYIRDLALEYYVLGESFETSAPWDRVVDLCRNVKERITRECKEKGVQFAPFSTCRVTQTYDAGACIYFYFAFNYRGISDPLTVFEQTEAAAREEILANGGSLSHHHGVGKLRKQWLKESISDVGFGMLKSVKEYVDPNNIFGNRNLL
Sequence of UniProt O15440 (O15440 whole entry, looked up): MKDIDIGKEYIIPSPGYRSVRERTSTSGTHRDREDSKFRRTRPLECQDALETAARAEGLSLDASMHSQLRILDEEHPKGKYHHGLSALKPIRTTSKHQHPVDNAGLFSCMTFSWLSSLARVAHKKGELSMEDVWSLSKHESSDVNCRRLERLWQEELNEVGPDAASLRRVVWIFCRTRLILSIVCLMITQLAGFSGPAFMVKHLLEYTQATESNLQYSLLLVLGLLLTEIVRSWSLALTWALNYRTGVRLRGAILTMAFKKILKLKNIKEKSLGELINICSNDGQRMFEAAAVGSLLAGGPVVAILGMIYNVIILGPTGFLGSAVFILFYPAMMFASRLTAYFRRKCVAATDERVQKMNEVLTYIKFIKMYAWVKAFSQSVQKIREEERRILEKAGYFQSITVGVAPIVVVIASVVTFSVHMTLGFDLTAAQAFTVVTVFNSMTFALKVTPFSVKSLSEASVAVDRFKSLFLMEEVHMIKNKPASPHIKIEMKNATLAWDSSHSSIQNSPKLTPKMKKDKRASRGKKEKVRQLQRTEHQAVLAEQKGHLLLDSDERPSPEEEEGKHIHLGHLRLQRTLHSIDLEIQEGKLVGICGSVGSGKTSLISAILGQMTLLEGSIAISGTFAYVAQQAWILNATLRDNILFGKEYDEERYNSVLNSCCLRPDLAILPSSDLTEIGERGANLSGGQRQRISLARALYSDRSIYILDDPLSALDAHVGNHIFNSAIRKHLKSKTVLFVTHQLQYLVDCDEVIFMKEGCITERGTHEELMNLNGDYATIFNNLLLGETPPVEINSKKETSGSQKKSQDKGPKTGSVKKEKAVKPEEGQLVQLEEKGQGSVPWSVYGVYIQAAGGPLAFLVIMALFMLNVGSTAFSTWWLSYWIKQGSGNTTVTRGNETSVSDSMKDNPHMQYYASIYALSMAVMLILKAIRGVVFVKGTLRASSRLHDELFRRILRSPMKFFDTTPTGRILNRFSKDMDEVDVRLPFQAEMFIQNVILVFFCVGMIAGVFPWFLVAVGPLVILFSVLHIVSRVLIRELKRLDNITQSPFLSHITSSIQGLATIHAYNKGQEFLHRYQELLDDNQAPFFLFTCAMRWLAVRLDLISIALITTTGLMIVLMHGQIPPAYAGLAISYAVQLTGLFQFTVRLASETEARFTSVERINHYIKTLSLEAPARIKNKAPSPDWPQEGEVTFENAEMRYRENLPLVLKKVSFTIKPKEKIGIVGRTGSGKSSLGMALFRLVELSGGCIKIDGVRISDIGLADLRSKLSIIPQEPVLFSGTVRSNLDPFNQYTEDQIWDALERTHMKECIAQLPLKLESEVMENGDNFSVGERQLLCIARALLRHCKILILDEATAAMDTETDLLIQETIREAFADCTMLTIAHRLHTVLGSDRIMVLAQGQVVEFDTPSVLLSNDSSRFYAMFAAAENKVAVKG
Sequence of UniProt Q92934 (Q92934 whole entry, looked up): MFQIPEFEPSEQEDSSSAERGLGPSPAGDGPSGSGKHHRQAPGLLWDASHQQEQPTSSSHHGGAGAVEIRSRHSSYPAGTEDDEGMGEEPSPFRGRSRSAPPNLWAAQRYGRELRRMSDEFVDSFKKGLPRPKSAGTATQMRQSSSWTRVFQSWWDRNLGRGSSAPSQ
Sequence of UniProt Q7Z569 (Q7Z569 whole entry, looked up): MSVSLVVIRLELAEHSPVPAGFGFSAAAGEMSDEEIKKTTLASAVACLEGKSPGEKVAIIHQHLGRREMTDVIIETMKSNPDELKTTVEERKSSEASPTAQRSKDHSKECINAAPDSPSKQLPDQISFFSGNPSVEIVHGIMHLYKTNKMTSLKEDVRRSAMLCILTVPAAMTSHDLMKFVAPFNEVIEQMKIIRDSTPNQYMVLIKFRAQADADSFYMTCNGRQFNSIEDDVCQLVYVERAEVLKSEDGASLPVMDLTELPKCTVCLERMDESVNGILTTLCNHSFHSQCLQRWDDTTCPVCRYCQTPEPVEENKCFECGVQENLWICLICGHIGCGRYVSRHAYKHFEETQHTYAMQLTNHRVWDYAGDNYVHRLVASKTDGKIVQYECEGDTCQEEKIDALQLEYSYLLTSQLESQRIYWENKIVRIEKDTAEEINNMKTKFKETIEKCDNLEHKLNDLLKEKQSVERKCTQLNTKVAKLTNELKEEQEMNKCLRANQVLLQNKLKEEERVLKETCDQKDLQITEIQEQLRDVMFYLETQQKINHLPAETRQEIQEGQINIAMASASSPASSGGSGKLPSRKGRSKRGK
Sequence of UniProt Q16186 (Q16186 whole entry, looked up): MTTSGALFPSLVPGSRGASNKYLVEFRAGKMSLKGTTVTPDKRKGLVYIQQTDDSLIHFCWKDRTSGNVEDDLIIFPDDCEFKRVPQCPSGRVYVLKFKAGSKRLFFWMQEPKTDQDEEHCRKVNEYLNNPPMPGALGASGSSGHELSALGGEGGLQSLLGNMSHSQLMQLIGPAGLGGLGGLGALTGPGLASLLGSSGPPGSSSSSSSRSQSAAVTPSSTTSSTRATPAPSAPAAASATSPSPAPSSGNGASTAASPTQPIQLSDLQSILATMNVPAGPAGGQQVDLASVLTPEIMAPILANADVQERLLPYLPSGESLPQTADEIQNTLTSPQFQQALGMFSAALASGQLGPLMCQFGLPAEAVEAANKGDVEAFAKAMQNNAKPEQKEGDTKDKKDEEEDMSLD
Sequence of UniProt P56385 (P56385 whole entry, looked up): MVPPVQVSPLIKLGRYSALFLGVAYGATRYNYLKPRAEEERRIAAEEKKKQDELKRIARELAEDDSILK
Sequence of UniProt P53680 (P53680 whole entry, looked up): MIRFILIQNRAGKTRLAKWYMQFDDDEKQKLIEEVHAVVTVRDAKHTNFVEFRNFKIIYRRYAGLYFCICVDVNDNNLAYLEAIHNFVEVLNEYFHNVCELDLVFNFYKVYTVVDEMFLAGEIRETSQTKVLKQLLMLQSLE
Sequence of UniProt Q9BTT0 (Q9BTT0 whole entry, looked up): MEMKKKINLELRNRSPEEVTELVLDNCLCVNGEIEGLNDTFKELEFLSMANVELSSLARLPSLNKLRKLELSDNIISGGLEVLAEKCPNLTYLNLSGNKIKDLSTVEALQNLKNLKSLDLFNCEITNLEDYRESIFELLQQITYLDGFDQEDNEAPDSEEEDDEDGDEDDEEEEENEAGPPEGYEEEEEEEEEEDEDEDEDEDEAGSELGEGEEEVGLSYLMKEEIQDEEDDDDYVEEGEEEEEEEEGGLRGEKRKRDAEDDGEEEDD
Sequence of UniProt Q9NUQ2 (Q9NUQ2 whole entry, looked up): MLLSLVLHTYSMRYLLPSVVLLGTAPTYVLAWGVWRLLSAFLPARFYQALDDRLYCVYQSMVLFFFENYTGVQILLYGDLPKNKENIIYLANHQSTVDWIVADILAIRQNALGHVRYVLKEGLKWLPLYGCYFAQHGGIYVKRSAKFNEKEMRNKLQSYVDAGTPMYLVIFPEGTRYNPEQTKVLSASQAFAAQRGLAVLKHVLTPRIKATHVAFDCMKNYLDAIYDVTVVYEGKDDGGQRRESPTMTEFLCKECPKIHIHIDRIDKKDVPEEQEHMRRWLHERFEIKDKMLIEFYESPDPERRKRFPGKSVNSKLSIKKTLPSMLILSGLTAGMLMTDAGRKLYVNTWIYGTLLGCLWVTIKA
Sequence of UniProt Q6QNY0 (Q6QNY0 whole entry, looked up): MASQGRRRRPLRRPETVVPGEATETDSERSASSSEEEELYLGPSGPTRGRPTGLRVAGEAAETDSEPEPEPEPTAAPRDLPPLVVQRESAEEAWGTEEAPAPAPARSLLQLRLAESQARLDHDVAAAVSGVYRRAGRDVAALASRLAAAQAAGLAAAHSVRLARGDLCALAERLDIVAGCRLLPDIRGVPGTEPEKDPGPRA
Sequence of UniProt Q16864 (Q16864 whole entry, looked up): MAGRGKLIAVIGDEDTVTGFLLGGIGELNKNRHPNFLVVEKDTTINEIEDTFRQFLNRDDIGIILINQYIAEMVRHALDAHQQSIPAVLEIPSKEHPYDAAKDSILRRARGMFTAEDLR

Target | log2 fold change [1] | log2 fold change [2] | log2 fold change [3] | log2 fold change [4] | log2 fold change (entinostat) | log2 fold change (vorinostat) | log2 fold change (citarinostat) | log2 fold change (silmitasertib) | log2 fold change [5] | log2 fold change [6] | log2 fold change (entospletinib)
ANP32E (UniProt Q9BTT0) | 0.029 | -0.043 | 0.014 | 0.063 | 0.016 | 0.01 | 0.116 | 0.083 | -0.233 | -0.036 | 0
AHCYL1 (UniProt O43865) | 0.183 | 0.106 | 0.003 | 0.046 | -0.109 | 0.116 | -0.017 | 0.188 | -0.002 | 0.253 | 0.072
ATP5ME (UniProt P56385) | 0.003 | -0.007 | 0.057 | -0.04 | 0.026 | -0.027 | -0.007 | -0.008 | -0.037 | -0.039 | 0.027
ARPP19 (UniProt P56211) | -0.049 | -0.075 | -0.019 | 0.046 | 0.027 | -0.038 | 0.1 | 0 | 0.026 | -0.051 | -0.06
ATP6V1F isoform 2 (UniProt Q16864) | 0.175 | 0.221 | -0.078 | 0.143 | 0.087 | -0.092 | 0.026 | -0.042 | -0.073 | 0.026 | 0.027
ATP6V1H (UniProt Q9UI12) | 0 | -0.141 | -0.201 | -0.094 | 0.046 | 0.032 | 0.031 | 0.005 | 0.025 | -0.062 | 0.004
BLOC1S3 (UniProt Q6QNY0) | 0.057 | 0 | -0.014 | -0.023 | -0.06 | 0.039 | -0.018 | 0.006 | -0.013 | -0.014 | -0.079
BYSL (UniProt Q13895) | -0.012 | 0.053 | -0.052 | 0.062 | 0.046 | 0.058 | -0.007 | 0.085 | 0.068 | 0.001 | -0.065
ACTBL2 (UniProt Q562R1) | -0.205 | 0.038 | 1.54 (active) | 0.239 | 0.103 | 0.024 | -0.585 | -0.129 | -0.051 | -0.1 | 0.103
ATRN (UniProt O75882) | -0.007 | -0.023 | -0.073 | -0.031 | -0.016 | -0.006 | -0.004 | 0.006 | -0.538 (active) | -0.092 | 0.02
BRAP (UniProt Q7Z569) | 0.056 | -0.063 | -0.113 | -0.015 | 0.003 | 0.069 | 0.037 | 0.073 | 0.124 | 0.064 | 0.002
ADRM1 (UniProt Q16186) | -0.009 | -0.045 | -0.058 | 0.006 | -0.012 | 0.038 | 0.067 | 0 | 0.064 | -0.052 | -0.079
AURKA (UniProt O14965) | 0.077 | -0.02 | 0.059 | -0.033 | -0.072 | -0.06 | -0.036 | 0.015 | 0.105 | -0.328 | 0.282
AP2S1 (UniProt P53680) | -0.386 (active) | 0.102 | -0.009 | -0.039 | -0.066 | 0.108 | -0.077 | 0.011 | -0.314 (active) | -0.217 | 0.028
ATR (UniProt Q13535) | -0.003 | 0.002 | 0.044 | -0.089 | 0.017 | 0.057 | 0.039 | 0.035 | -0.058 | -0.066 | -0.021
ADD2 (UniProt P35612) | 0.048 | 0.039 | 0.036 | 0.024 | -0.038 | 0.023 | 0.024 | -0.054 | -0.092 | 0.013 | -0.008
AGPS (UniProt O00116) | -0.013 | 0.007 | -0.112 | 0 | 0.023 | 0.045 | 0.058 | 0.011 | -0.107 | -0.011 | 0.008
ABCC5 (UniProt O15440) | 0.016 | 0.088 | -0.038 | -0.005 | -0.017 | 0.001 | 0.114 | 0.008 | -0.082 | 0.12 | 0.028
BAD (UniProt Q92934) | -0.243 | 0.033 | 0.101 | -0.018 | -0.122 | 0.011 | -0.064 | -0.071 | 0.131 | -0.072 | -0.014
ARFGAP1 (UniProt Q8N6T3) | -0.036 | -0.033 | -0.073 | -0.052 | 0.041 | 0.006 | 0.056 | 0.063 | -0.092 | 0.035 | -0.032
AGPAT5 (UniProt Q9NUQ2) | -0.044 | 0.016 | -0.029 | -0.047 | -0.027 | -0.002 | 0.045 | -0.001 | -0.076 | -0.027 | 0.114
